Laboratory results published in PubChem BioAssay (Tox21).
Inconclusive results are not listed. Unmarked numbers belong to inactive results. Calls follow the shape of the dose curve; as a rule, active = well fitted curve in the direction sought with a large enough effect in the repeat runs; inconclusive = weak or mixed curves; inactive = no such curve, though single readings can be large; an effect the other way counts as inactive or inconclusive.

Assay: qHTS RealTime-Glo MT Cell Viability Assay in HepG2 cells - 16 hour (AID 1224885)
Settings: RealTime-Glo luminescence; series mostly up to 76.8 µM; activity change, negative = cytotoxic: at the top concentration
How it was run: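 Tox21 10K library screened in qHTS format on HepG2 cells carrying RealTime-Glo reagents. Compounds were added after a 5 h preincubation, and the luminescent signal from continuous culture was measured repeatedly during 40 h treatment.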
% is scaled to controls: 0 for no effect and ±100 for the full control effect.
Also: nearly all actives have a fitted effect of over 50% in size.

Structure (SMILES) | activity change, negative = cytotoxic
CC(O)C(CO)C(C)O (configuration not stated) | 0.957%
Cc1cc(O)c(Cl)cc1C | -5.08%
CCCCCCCCCCCCCCCCN(C)C | 0.191% [at 6.97 µM]
Cc1ccc2ccccc2n1 | 0.984%
CCCCC(CC)COC(=O)CC#N (configuration not stated) | 2.67%
CCCCCCCCCCCBr | -4.23% [at 35.3 µM]
COC(=O)C(c1ccccc1Cl)N1CCc2sccc2C1 (configuration not stated) | -0.833% [at 35.3 µM]
CCO/C=C1\N=C(c2ccccc2)OC1=O | 1.07%
C=CCN(CC=C)CC=C | 1.64%
CC[N+](C)(CC)CC | -0.376%
C/C(Cl)=C/CCl | 0.4%
C=CC(C)(CCC=C(C)C)OC(=O)C(C)C (configuration not stated) | 3.13%
CCCCC(O)/C=C(C)/C=C/C=C/C(=O)N1CCCC1=O (configuration not stated) | 1.23% [at 35.3 µM]
CCOCCOCCOC(C)=O | -0.0324%
CC12CCCC=C1C(=O)OC2=O (configuration not stated) | 2%
CCCc1ccc(O)c(OC)c1 | 1.31%
COc1cc(OC)cc(OC)c1 | 4.15% [at 35.3 µM]
CCCCCCC(=O)c1ccccc1 | 0.38%
CC(=O)SC[C@@H](C)C(=O)N1CCC[C@H]1C(=O)N[C@@H](Cc1ccccc1)C(=O)O | 3.46% [at 35.3 µM]

Structure (SMILES) | activity change, negative = cytotoxic
CN(C)CCc1c[nH]c2ccc(C[C@H]3COC(=O)N3)cc12 | 0.949% [at 35.3 µM]
CCCCCCCCS(=O)(=O)O | 2.16%
CC(C)(C)C(=O)NCCCC(=O)O | 4.08% [at 35.3 µM]
CC(C)(C)NCC(O)COc1cccc2c1CCC(=O)N2 (configuration not stated) | 2.88% [at 35.3 µM]
O=C(c1ccccc1)c1cccc(O)c1 | -2.8%
CCNC(=O)C(C)OC(=O)Nc1ccccc1 (configuration not stated) | 1.22%
Cc1ccccc1OCC(=O)O | 3.05%
Nc1nc(Cl)cc(Cl)n1 | 5.94%
O=C(O)Cc1c(Cl)ccc(Cl)c1Cl | -0.379%
CCCCCC(=O)CC | 1.52%
CC(C)(Sc1cc(C(C)(C)C)c(O)c(C(C)(C)C)c1)Sc1cc(C(C)(C)C)c(O)c(C(C)(C)C)c1 | -14.5% [at 35.3 µM]
COc1cc(S(N)(=O)=O)cc(C(=O)O)c1OC | 3.1% [at 35.3 µM]
C=CCCCCCCCCCCCCCC | -0.802% [at 15.8 µM]
CC(C)(C)c1ccc(C(=O)CCCCl)cc1 | -0.371% [at 35.3 µM]
CN(C)CCC[C@@]1(c2ccc(F)cc2)OCc2cc(C#N)ccc21 | 0.0532% [at 35.3 µM]
O=c1c(O)c(O)c1=O | -0.938%
NNC(=O)CCCCC(=O)NN | 1.52%
Cc1ccc(O)c(C(=O)c2ccccc2)c1 | -8.87%
CCCCCCC(O)CO (configuration not stated) | 2.87%

Assay: qHTS RealTime-Glo MT Cell Viability Assay in HEK293 cells - 24 hour (AID 1224886); also: top concentration of the series differs between compounds
Settings: RealTime-Glo luminescence; series mostly up to 76.8 µM; activity change, negative = cytotoxicity: at the top concentration
How it was run: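 Luminescence generated by NanoLuc from substrate produced by living HEK293 cells served as the viability signal. Each value reflects the reading at its stated time point during continuous 40 h compound exposure at 37 C.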

Structure (SMILES) | activity change, negative = cytotoxicity
CC(O)C(CO)C(C)O (configuration not stated) | 5.77%
Cc1cc(O)c(Cl)cc1C | 1.59%
CCCCCCCCCCCCCCCCN(C)C | 5.99% [at 6.97 µM]
Cc1ccc2ccccc2n1 | 10.6%
CCCCC(CC)COC(=O)CC#N (configuration not stated) | -1.12%
CCCCCCCCCCCBr | 1.15% [at 35.3 µM]
COC(=O)C(c1ccccc1Cl)N1CCc2sccc2C1 (configuration not stated) | -7.54% [at 35.3 µM]
CCO/C=C1\N=C(c2ccccc2)OC1=O | 18.8%
C=CCN(CC=C)CC=C | 10.6%
CC[N+](C)(CC)CC | 14.9%
C/C(Cl)=C/CCl | 12%
C=CC(C)(CCC=C(C)C)OC(=O)C(C)C (configuration not stated) | 2.83%
CCCCC(O)/C=C(C)/C=C/C=C/C(=O)N1CCCC1=O (configuration not stated) | 8% [at 35.3 µM]
CCOCCOCCOC(C)=O | 7.39%
CC12CCCC=C1C(=O)OC2=O (configuration not stated) | 9.17%
CCCc1ccc(O)c(OC)c1 | 0.751%
COc1cc(OC)cc(OC)c1 | 2.84% [at 35.3 µM]
CCCCCCC(=O)c1ccccc1 | -3.3%
CC(=O)SC[C@@H](C)C(=O)N1CCC[C@H]1C(=O)N[C@@H](Cc1ccccc1)C(=O)O | 1.12% [at 35.3 µM]
